# In PubChem BioAssay (NCI):
# Compounds without any hit were thinned out: in the full panel of roughly 79,000, 15% have a hit. Unmarked numbers belong to inactive results. Calls of active or inactive are those of the source. No stated cut-off is given here; in the data, active means growth inhibition above about 70%; inactive means the rest.
# Tests used:
# [1] = NCI Yeast Anticancer Drug Screen. Data for the rad52 strain (AID 147);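 further: 0% = growth of vehicle-treated control cultures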; conditions: S. cerevisiae rad52 mutant growth inhibition, hits give high values
# Method in brief: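 Vehicle-treated cultures served as the reference for growth inhibition of compound-exposed yeast bearing a DNA repair mutation.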
# [2] = NCI Yeast Anticancer Drug Screen. Data for the wt1 strain (AID 149);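 further: 0% = growth of vehicle-treated wt1 cultures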; conditions: S. cerevisiae wt1 strain (SPY 50644) growth inhibition, hits give high values
# Method in brief: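 Growth inhibition read against vehicle controls after compound exposure of the wt1 yeast strain.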
# [3] = NCI Yeast Anticancer Drug Screen. Data for the rad50EPP+ strain (AID 151);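 further: 0% = growth of vehicle-treated control cultures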; conditions: S. cerevisiae rad50 mutant strain, hits give high values
# Method in brief: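 In this screen, rad50EPP+ yeast were exposed to compounds. Growth inhibition was scored against vehicle-treated controls.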
# [4] = NCI Yeast Anticancer Drug Screen. Data for the mgt1 strain (AID 153); conditions: S. cerevisiae mgt1 mutant growth inhibition, hits give high values
# Method in brief: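 mgt1 strain exposed; growth vs vehicle control recorded as inhibition.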
# [5] = NCI Yeast Anticancer Drug Screen. Data for the rad50 strain (AID 155);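 further: 0% = growth of vehicle-only cultures of the same strain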; conditions: S. cerevisiae rad50 strain growth inhibition, hits give high values
# Method in brief: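 Readout: growth inhibition relative to vehicle-treated cultures. Compound exposure was carried out in a genetically defined yeast strain deficient in DNA damage repair.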
# [6] = NCI Yeast Anticancer Drug Screen. Data for the mec2-1 strain (AID 157); conditions: S. cerevisiae mec2-1 strain, hits give high values
# Method in brief: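 Vehicle-treated cultures served as reference for growth inhibition of compound-exposed mec2-1 yeast.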
# [7] = NCI Yeast Anticancer Drug Screen. Data for the rad14 strain (AID 159);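 further: 0% = growth of vehicle-treated control cultures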; conditions: S. cerevisiae rad14 strain growth inhibition, hits give high values
# Method in brief: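 Growth inhibition vs vehicle controls; genetically altered yeast strain (DNA damage repair defect) treated with test compounds.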
# [8] = NCI Yeast Anticancer Drug Screen. Data for the sgs1 mgt1 strain (AID 161);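 further: 0% = growth of cultures given vehicle only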; conditions: S. cerevisiae sgs1 mgt1 strain, hits give high values
# Method in brief: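 Mutant yeast exposed to compound; growth scored against vehicle-only wells.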
# [9] = NCI Yeast Anticancer Drug Screen. Data for the CLN2oe strain (AID 163);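 further: 0% = growth of vehicle-only control cultures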; conditions: S. cerevisiae CLN2oe strain, hits give high values
# Method in brief: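 Inhibition relative to vehicle-treated yeast is reported. Cells: strain with genetic alteration in cell-cycle control, grown with compound.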
# [10] = NCI Yeast Anticancer Drug Screen. Data for the cln2 rad14 strain (AID 165);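 further: 0% = growth equal to vehicle treated cultures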; conditions: S. cerevisiae cln2 rad14 strain, hits give high values
# Method in brief: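 Each compound was tested on cln2 rad14 yeast. Inhibition of growth was calculated against vehicle-exposed controls.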
# [11] = NCI Yeast Anticancer Drug Screen. Data for the bub3 strain (AID 167); conditions: S. cerevisiae bub3 mutant strain, hits give high values
# Method in brief: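 Readout: yeast growth inhibition, expressed relative to vehicle-only wells. The test organism is a mutant strain from a panel with lesions in DNA repair or checkpoint genes.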
# [12] = NCI Yeast Anticancer Drug Screen. Data for the wt2 strain (AID 169);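 further: 0% = growth of vehicle-treated yeast cultures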; conditions: S. cerevisiae wt2 strain growth inhibition, hits give high values
# Method in brief: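 Inhibition of yeast growth was determined after compound treatment, normalised to controls receiving only vehicle.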
# [13] = NCI Yeast Anticancer Drug Screen. Data for the mlh1 strain (AID 171);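 further: 0% = growth of vehicle-treated control cultures of the same strain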; conditions: S. cerevisiae mlh1 strain growth inhibition, hits give high values
# Method in brief: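 Vehicle-normalised growth inhibition of a repair- or checkpoint-altered yeast strain following compound treatment.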
# [14] = NCI Yeast Anticancer Drug Screen. Data for the sgs1 strain (AID 173);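 further: 0% = growth of vehicle-only control cultures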; conditions: S. cerevisiae sgs1 mutant, hits give high values
# Method in brief: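 Screen format: yeast with repair or checkpoint alterations, compound exposure, growth read relative to vehicle.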
# [15] = NCI Yeast Anticancer Drug Screen. Data for the mlh1 rad18 strain (AID 175); conditions: S. cerevisiae mlh1 rad18 strain growth inhibition, hits give high values
# Method in brief: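 Vehicle-treated cultures served as the reference for growth inhibition in a yeast strain carrying DNA damage repair alterations exposed to each compound.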
# [16] = NCI Yeast Anticancer Drug Screen. Data for the rad18 strain (AID 177); conditions: S. cerevisiae rad18 mutant growth inhibition, hits give high values
# Method in brief: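 Test articles were incubated with altered yeast defective in DNA damage repair. Results are given as inhibition of growth versus vehicle.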
# [17] = at 5.0 µM (retest, dose inferred, filed as 0.5)
# [18] = at 50.0 µM (retest, dose inferred, filed as 5.0)
structure (smiles),measurement,setting,value
Nc1ccc2cc(Br)ccc2c1Br,growth inhibition,[1]; at 1.2 µM,-6%
same,growth inhibition,[1]; at 3.7 µM,1%
same,growth inhibition,[1]; at 11.0 µM,1%
same,growth inhibition,[1]; at 33.0 µM,3%
same,growth inhibition,[1]; at 100.0 µM,52%
same,growth inhibition,[2]; at 1.2 µM,-2%
same,growth inhibition,[2]; at 3.7 µM,-3%
same,growth inhibition,[2]; at 11.0 µM,-3%
same,growth inhibition,[2]; at 33.0 µM,-5%
same,growth inhibition,[2]; at 100.0 µM,-1%
same,growth inhibition,[3]; at 1.2 µM,1%
same,growth inhibition,[3]; at 3.7 µM,7%
same,growth inhibition,[3]; at 11.0 µM,23%
same,growth inhibition,[3]; at 33.0 µM,19%
same,growth inhibition,[3]; at 100.0 µM,49%
same,growth inhibition,[4]; at 1.2 µM,-4%
same,growth inhibition,[4]; at 3.7 µM,-1%
same,growth inhibition,[4]; at 11.0 µM,-1%
same,growth inhibition,[4]; at 33.0 µM,-1%
same,growth inhibition,[4]; at 100.0 µM,4%
same,growth inhibition,[5]; at 1.2 µM,-2%
same,growth inhibition,[5]; at 3.7 µM,1%
same,growth inhibition,[5]; [17],13%
same,growth inhibition,[5]; at 11.0 µM,8%
same,growth inhibition,[5]; at 33.0 µM,2%
same,growth inhibition,[5]; [18],27%
same,growth inhibition,[5]; at 50.0 µM,4.6%
same,growth inhibition,[5]; at 100.0 µM,26%
same,growth inhibition,[6]; at 1.2 µM,0%
same,growth inhibition,[6]; at 3.7 µM,-1%
same,growth inhibition,[6]; [17],-5%
same,growth inhibition,[6]; at 11.0 µM,-2%
same,growth inhibition,[6]; at 33.0 µM,-2%
same,growth inhibition,[6]; [18],1%
same,growth inhibition,[6]; at 50.0 µM,90.2% (active)
same,growth inhibition,[6]; at 100.0 µM,1%
same,growth inhibition,[7]; at 1.2 µM,-6%
same,growth inhibition,[7]; at 3.7 µM,0%
same,growth inhibition,[7]; at 11.0 µM,7%
same,growth inhibition,[7]; at 33.0 µM,5%
same,growth inhibition,[7]; at 100.0 µM,26%
same,growth inhibition,[8]; [17],15%
same,growth inhibition,[8]; [18],14%
same,growth inhibition,[8]; at 50.0 µM,18%
same,growth inhibition,[9]; at 1.2 µM,-2%
same,growth inhibition,[9]; at 3.7 µM,-2%
same,growth inhibition,[9]; at 11.0 µM,-3%
same,growth inhibition,[9]; at 33.0 µM,-5%
same,growth inhibition,[9]; at 100.0 µM,2%
same,growth inhibition,[10]; [17],3%
same,growth inhibition,[10]; [18],9%
same,growth inhibition,[10]; at 50.0 µM,-23%
same,growth inhibition,[11]; at 1.2 µM,3%
same,growth inhibition,[11]; at 3.7 µM,3%
same,growth inhibition,[11]; [17],22%
same,growth inhibition,[11]; at 11.0 µM,1%
same,growth inhibition,[11]; at 33.0 µM,4%
same,growth inhibition,[11]; [18],47%
same,growth inhibition,[11]; at 50.0 µM,88.5% (active)
same,growth inhibition,[11]; at 100.0 µM,6%
same,growth inhibition,[12]; at 1.2 µM,-1%
same,growth inhibition,[12]; at 3.7 µM,-8%
same,growth inhibition,[12]; at 11.0 µM,-5%
same,growth inhibition,[12]; at 33.0 µM,-6%
same,growth inhibition,[12]; at 100.0 µM,28%
same,growth inhibition,[13]; at 1.2 µM,-2%
same,growth inhibition,[13]; at 3.7 µM,1%
same,growth inhibition,[13]; at 11.0 µM,3%
same,growth inhibition,[13]; at 33.0 µM,1%
same,growth inhibition,[13]; at 100.0 µM,20%
same,growth inhibition,[14]; at 1.2 µM,-24%
same,growth inhibition,[14]; at 3.7 µM,-22%
same,growth inhibition,[14]; at 11.0 µM,-17%
same,growth inhibition,[14]; at 33.0 µM,-9%
same,growth inhibition,[14]; at 100.0 µM,30%
same,growth inhibition,[15]; [17],28%
same,growth inhibition,[15]; [18],57%
same,growth inhibition,[15]; at 50.0 µM,91.2% (active)
same,growth inhibition,[16]; at 1.2 µM,-4%
same,growth inhibition,[16]; at 3.7 µM,-1%
same,growth inhibition,[16]; at 11.0 µM,7%
same,growth inhibition,[16]; at 33.0 µM,-3%
same,growth inhibition,[16]; at 100.0 µM,20%
COc1ccc2cc3c4cc5c(cc4cc[n+]3cc2c1OC)OCO5,growth inhibition,[1]; at 1.2 µM,22%
same,growth inhibition,[1]; at 3.7 µM,48%
same,growth inhibition,[1]; at 11.0 µM,75% (active)
same,growth inhibition,[1]; at 33.0 µM,94% (active)
same,growth inhibition,[1]; at 100.0 µM,97% (active)
same,growth inhibition,[2]; at 1.2 µM,8%
same,growth inhibition,[2]; at 3.7 µM,29%
same,growth inhibition,[2]; at 11.0 µM,50%
same,growth inhibition,[2]; at 33.0 µM,84% (active)
same,growth inhibition,[2]; at 100.0 µM,95% (active)
same,growth inhibition,[3]; at 1.2 µM,0%
same,growth inhibition,[3]; at 3.7 µM,20%
same,growth inhibition,[3]; at 11.0 µM,60%
same,growth inhibition,[3]; at 33.0 µM,77% (active)
same,growth inhibition,[3]; at 100.0 µM,88% (active)
same,growth inhibition,[4]; at 1.2 µM,15%
same,growth inhibition,[4]; at 3.7 µM,39%
same,growth inhibition,[4]; at 11.0 µM,62%
same,growth inhibition,[4]; at 33.0 µM,89% (active)
same,growth inhibition,[4]; at 100.0 µM,97% (active)
same,growth inhibition,[5]; at 1.2 µM,33%
same,growth inhibition,[5]; at 3.7 µM,70% (active)
same,growth inhibition,[5]; [17],76% (active)
same,growth inhibition,[5]; at 11.0 µM,88% (active)
same,growth inhibition,[5]; at 33.0 µM,94% (active)
same,growth inhibition,[5]; [18],96% (active)
same,growth inhibition,[5]; at 50.0 µM,97.1% (active)
same,growth inhibition,[5]; at 100.0 µM,97% (active)
same,growth inhibition,[6]; at 1.2 µM,9%
same,growth inhibition,[6]; at 3.7 µM,32%
same,growth inhibition,[6]; [17],57%
same,growth inhibition,[6]; at 11.0 µM,55%
same,growth inhibition,[6]; at 33.0 µM,89% (active)
same,growth inhibition,[6]; [18],97% (active)
same,growth inhibition,[6]; at 50.0 µM,92.2% (active)
same,growth inhibition,[6]; at 100.0 µM,97% (active)
same,growth inhibition,[7]; at 1.2 µM,18%
same,growth inhibition,[7]; at 3.7 µM,46%
same,growth inhibition,[7]; at 11.0 µM,78% (active)
same,growth inhibition,[7]; at 33.0 µM,96% (active)
same,growth inhibition,[7]; at 100.0 µM,98% (active)
same,growth inhibition,[8]; [17],68%
same,growth inhibition,[8]; [18],97% (active)
same,growth inhibition,[8]; at 50.0 µM,93.3% (active)
same,growth inhibition,[9]; at 1.2 µM,13%
same,growth inhibition,[9]; at 3.7 µM,29%
same,growth inhibition,[9]; at 11.0 µM,49%
same,growth inhibition,[9]; at 33.0 µM,79% (active)
same,growth inhibition,[9]; at 100.0 µM,97% (active)
same,growth inhibition,[10]; [17],55%
same,growth inhibition,[10]; [18],94% (active)
same,growth inhibition,[10]; at 50.0 µM,89.2% (active)
same,growth inhibition,[11]; at 1.2 µM,6%
same,growth inhibition,[11]; at 3.7 µM,19%
same,growth inhibition,[11]; [17],43%
same,growth inhibition,[11]; at 11.0 µM,46%
same,growth inhibition,[11]; at 33.0 µM,88% (active)
same,growth inhibition,[11]; [18],96% (active)
same,growth inhibition,[11]; at 50.0 µM,97.6% (active)
same,growth inhibition,[11]; at 100.0 µM,98% (active)
same,growth inhibition,[12]; at 1.2 µM,38%
same,growth inhibition,[12]; at 3.7 µM,32%
same,growth inhibition,[12]; at 11.0 µM,62%
same,growth inhibition,[12]; at 33.0 µM,87% (active)
same,growth inhibition,[12]; at 100.0 µM,97% (active)
same,growth inhibition,[13]; at 1.2 µM,12%
same,growth inhibition,[13]; at 3.7 µM,31%
same,growth inhibition,[13]; at 11.0 µM,53%
same,growth inhibition,[13]; at 33.0 µM,87% (active)
same,growth inhibition,[13]; at 100.0 µM,97% (active)
same,growth inhibition,[14]; at 1.2 µM,24%
same,growth inhibition,[14]; at 3.7 µM,28%
same,growth inhibition,[14]; at 11.0 µM,83% (active)
same,growth inhibition,[14]; at 33.0 µM,96% (active)
same,growth inhibition,[14]; at 100.0 µM,98% (active)
same,growth inhibition,[16]; at 1.2 µM,8%
same,growth inhibition,[16]; at 3.7 µM,28%
same,growth inhibition,[16]; at 11.0 µM,53%
same,growth inhibition,[16]; at 33.0 µM,89% (active)
same,growth inhibition,[16]; at 100.0 µM,97% (active)
